Test results as given in PubChem BioAssay (NCATS).
Records with an inconclusive call do not appear. Activity calls are given as the source filed them. Unless noted, calls follow the shape of the dose curve; as a rule, active = well fitted curve in either direction with a large enough effect (not every such curve was filed as active); inconclusive = small, poorly fitted or top-dose-only effect, or another doubt; inactive = flat fitted curve, though single readings scatter.

Columns and labels:
[1] = molecular target: Lysosomal acid glucosylceramidase (Homo sapiens) (UniProt P04062); experiment: Glucocerebrosidase-p2 (AID 348; in the data active = potency below about 10 µM; also: potency is read from the fitted curve at half-maximal effect); conditions: purified GBA, blue fluorogenic substrate, 40 min
Lysosomal acid glucosylceramidase (Homo sapiens), sequence (P04062 whole entry, looked up): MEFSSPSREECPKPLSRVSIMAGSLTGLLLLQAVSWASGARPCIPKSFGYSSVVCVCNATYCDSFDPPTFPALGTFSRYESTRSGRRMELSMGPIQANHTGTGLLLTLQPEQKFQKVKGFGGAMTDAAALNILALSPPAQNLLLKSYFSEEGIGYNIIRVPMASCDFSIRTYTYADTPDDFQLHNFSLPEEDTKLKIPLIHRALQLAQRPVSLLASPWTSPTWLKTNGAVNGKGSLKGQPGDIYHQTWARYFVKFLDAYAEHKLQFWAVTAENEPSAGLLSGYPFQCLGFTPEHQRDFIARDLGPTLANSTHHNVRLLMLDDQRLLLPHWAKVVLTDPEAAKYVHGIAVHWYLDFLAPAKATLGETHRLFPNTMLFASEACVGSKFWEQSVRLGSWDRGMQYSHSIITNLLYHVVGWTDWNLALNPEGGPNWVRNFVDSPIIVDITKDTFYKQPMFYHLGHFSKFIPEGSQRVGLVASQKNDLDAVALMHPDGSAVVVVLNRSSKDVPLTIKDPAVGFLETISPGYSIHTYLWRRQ
In short: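 Compounds titrated from 0.6 nM upwards against 0.2 nM enzyme in pH 5.9 citric acid/KH2PO4, taurocholate, tween-20; blue fluorogenic substrate 80 uM, 40 min room temperature, stopped and read Ex 365/Em 440 for AC50.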

[2] = AP1 Signaling Pathway (AID 357); conditions: ME-180 AP-1-bla reporter, EGF-induced, beta-lactamase ratio, 5 h; at 7.69 µM (top of the series) unless noted;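 also: ME-180 reporter cells stimulated with EGF at its EC50 level; % is scaled to controls: 0 for no effect and ±100 for the full control effect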
In short: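 Modulation of EGF-driven AP-1 transcription was assessed with a beta-lactamase reporter in ME-180 cells. Compound and EC50 EGF were co-incubated 5 hours at 37 °C before 2.5-hour CCF4 loading at room temperature and dual-emission reading.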

[3] = molecular target: Cytochrome P450 1A2 (Homo sapiens) (UniProt P05177); experiment: p450-cyp1a2 (AID 410; calls by dose curve; also: potency is read from the fitted curve at half-maximal effect); conditions: recombinant CYP1A2, luciferin-ME demethylation, luminescence; series mostly up to 57 µM
Cytochrome P450 1A2 (Homo sapiens), sequence (P05177 whole entry, looked up): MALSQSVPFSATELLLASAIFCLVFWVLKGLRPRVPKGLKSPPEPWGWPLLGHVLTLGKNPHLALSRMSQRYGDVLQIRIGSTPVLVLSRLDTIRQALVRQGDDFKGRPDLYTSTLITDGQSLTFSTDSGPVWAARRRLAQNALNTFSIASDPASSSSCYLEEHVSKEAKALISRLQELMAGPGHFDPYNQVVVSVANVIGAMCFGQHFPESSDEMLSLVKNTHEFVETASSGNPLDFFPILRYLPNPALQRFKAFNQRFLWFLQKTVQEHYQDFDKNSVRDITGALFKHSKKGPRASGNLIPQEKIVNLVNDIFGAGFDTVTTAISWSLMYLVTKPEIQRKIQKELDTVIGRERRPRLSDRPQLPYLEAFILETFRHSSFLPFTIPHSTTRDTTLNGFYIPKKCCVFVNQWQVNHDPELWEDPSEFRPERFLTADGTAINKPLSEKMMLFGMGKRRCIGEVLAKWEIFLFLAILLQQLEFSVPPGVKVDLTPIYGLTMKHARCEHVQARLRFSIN
In short: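 20nM CYP1A2 with 100uM Luciferin-ME (at Km) in 100mM KPO4; compound preincubated 10 min, NADPH regeneration added, 60 min at room temperature. Luciferin quantified by luminescence after detection reagent; normalized to 57 uM furafylline.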

[4] = NFAT Signaling Pathway (AID 444); conditions: Jurkat NFAT-bla M1, carbachol, beta-lactamase ratio, 5 h; at 7.69 µM (top of the series) unless noted;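 also: carbachol stimulus at about its EC50 of 1 µM final; % is scaled to controls: 0 for no effect and ±100 for the full control effect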
In short: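 Jurkat cells carrying an NFAT-driven β-lactamase reporter and co-transfected muscarinic M1 receptor were treated with compound plus carbachol (1 uM final, an EC50 level) for 5 h at 37 °C. CCF4 loading followed for 1 h at RT; 460/530 nm ratio gave %activity.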

[5] = Stat Signaling Pathway (AID 446); conditions: ME-180 SIE beta-lactamase reporter, IL-6 stimulated, 5 h; at 7.69 µM (top of the series) unless noted;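 also: ME-180 cervical cancer cells given 40 pM IL-6 alongside compound; SIE-controlled beta-lactamase reporter measured as 460/530 nm FRET emission ratio; % is scaled to controls: 0 for no effect and ±100 for the full control effect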
In short: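 Reporter line: ME-180 cervical carcinoma, SIE-beta-lactamase. Treatment: compound with 40 pM IL-6, 5 hrs, 37 C, in low-serum OPTI-MEM with 10 mM HEPES pH 7.3. Detection: 460/530 nm fluorescence.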

[6] = molecular target: Glucocorticoid receptor (Homo sapiens) (UniProt P04150); experiment: GR-GFP Redistribution (AID 450;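 active = compounds whose dose series gives a full or clear partial fitted curve of increased nuclear translocation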; also: potency is read from the fitted curve at half-maximal effect); conditions: U2OS GR-GFP nuclear translocation, laser cytometry, 2 h
Glucocorticoid receptor (Homo sapiens), sequence (P04150 whole entry, looked up, the tested form may be a part): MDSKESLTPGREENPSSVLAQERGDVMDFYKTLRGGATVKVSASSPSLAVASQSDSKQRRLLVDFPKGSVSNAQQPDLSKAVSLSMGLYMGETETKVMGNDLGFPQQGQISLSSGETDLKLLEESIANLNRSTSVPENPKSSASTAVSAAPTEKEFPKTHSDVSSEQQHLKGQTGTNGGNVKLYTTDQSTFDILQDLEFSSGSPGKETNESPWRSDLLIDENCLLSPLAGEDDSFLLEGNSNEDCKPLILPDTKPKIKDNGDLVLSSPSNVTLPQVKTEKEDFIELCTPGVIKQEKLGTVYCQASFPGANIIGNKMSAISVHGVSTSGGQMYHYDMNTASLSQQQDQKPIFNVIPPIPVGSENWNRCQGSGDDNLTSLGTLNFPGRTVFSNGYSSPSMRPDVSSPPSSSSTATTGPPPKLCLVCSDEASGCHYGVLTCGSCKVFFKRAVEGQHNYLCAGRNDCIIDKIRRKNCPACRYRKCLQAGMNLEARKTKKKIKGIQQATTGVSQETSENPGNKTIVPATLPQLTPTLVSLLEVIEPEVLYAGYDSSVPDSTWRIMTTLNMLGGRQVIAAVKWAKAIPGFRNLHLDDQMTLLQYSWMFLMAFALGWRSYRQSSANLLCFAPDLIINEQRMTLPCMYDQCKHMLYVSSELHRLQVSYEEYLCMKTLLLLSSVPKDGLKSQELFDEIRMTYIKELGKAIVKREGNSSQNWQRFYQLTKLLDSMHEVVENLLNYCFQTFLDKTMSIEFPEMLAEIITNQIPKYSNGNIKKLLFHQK

[7] = molecular target: Glucocorticoid receptor (Homo sapiens) (UniProt P04150); experiment: GR-EFC Redistribution (AID 451; calls by dose curve; also: potency is read from the fitted curve at half-maximal effect); conditions: CHO-K1 GR-EFC translocation, beta-gal luminescence, 2 h
In short: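 CHO-K1 cells stably expressing nuclear-localized β-gal enzyme acceptor and GR fused C-terminally to the enzyme donor fragment; ligand-driven nuclear translocation restores β-gal by complementation. Compounds titrated up to 46 uM final, 2 h at 37 °C; luminescence read.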

[8] = molecular target: Mitogen-activated protein kinase 10 (Mus musculus) (UniProt Q61831); experiment: JNK3 AlphaScreen Assay (AID 530); conditions: JNK3 lysate, c-Jun phosphorylation; series mostly up to 57.1 µM;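 also: kinase came from lysate of stimulated human HepG2 cells; signal reports phosphorylation of biotinylated GST-cJun 1-79 at Ser73 with 10 µM ATP; % is scaled to controls: 0 for no effect and ±100 for the full control effect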
In short: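 Inhibitors reduce antibody binding to phosphorylated biotin-cJun, lowering AlphaScreen luminescence. Lysates from HepG2 cells pre-activated by IL-1beta plus TNF-alpha supplied JNK3; compounds were titrated.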

[9] = molecular target: 3',5'-cyclic-AMP phosphodiesterase 4B (Homo sapiens) (UniProt Q07343); experiment: qHTS Assay for Inhibitors of PDE-IV (AID 607; active = well fitted activation curve with a large enough effect in the main read-out, with a control signal flat, not every such curve was filed as active; also: % of control where 0% means no effect); conditions: HEK293 ACTOne CNG channel cells, membrane potential fluorescence; series mostly up to 22.9 µM
3',5'-cyclic-AMP phosphodiesterase 4B (Homo sapiens), sequence (Q07343 whole entry, looked up): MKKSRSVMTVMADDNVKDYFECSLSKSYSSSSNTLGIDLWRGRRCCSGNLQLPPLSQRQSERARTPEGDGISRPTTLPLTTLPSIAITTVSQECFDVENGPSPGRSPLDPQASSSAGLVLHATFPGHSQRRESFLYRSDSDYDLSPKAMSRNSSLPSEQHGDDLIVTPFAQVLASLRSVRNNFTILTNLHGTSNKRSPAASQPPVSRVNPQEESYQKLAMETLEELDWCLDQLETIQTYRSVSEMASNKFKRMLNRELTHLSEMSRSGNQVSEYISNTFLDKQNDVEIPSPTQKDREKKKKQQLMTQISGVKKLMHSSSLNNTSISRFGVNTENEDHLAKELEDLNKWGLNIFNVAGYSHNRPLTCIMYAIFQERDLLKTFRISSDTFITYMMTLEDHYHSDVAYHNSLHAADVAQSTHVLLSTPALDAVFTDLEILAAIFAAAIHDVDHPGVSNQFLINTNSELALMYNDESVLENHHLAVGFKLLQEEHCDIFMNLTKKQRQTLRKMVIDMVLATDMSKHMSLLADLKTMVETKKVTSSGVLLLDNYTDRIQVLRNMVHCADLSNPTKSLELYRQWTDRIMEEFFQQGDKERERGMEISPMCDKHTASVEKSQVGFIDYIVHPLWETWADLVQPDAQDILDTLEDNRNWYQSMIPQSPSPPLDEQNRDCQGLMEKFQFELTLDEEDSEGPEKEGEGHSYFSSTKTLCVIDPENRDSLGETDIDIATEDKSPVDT
In short: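 Cell-based read-out of cAMP via a modified cyclic nucleotide-gated channel and membrane potential dye (535/590 nm) in HEK293 cells expressing PDE4 endogenously. Compounds tested up to 22.9 uM final; 100 uM RO 20-1724 reference.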

[10] = molecular target: Cytochrome P450 3A4 (Homo sapiens) (UniProt P08684); experiment: qHTS Assay for Activators of Cytochrome P450 3A4 (AID 885; active = well fitted curve in the direction sought with a large enough effect; an effect the other way counts as inactive or inconclusive; also: nearly all actives have a fitted effect of over 65% in size); conditions: recombinant CYP3A4, Luciferin-PPXE luminescence, 60 min; series mostly up to 57.1 µM
Cytochrome P450 3A4 (Homo sapiens), sequence (P08684 whole entry, looked up): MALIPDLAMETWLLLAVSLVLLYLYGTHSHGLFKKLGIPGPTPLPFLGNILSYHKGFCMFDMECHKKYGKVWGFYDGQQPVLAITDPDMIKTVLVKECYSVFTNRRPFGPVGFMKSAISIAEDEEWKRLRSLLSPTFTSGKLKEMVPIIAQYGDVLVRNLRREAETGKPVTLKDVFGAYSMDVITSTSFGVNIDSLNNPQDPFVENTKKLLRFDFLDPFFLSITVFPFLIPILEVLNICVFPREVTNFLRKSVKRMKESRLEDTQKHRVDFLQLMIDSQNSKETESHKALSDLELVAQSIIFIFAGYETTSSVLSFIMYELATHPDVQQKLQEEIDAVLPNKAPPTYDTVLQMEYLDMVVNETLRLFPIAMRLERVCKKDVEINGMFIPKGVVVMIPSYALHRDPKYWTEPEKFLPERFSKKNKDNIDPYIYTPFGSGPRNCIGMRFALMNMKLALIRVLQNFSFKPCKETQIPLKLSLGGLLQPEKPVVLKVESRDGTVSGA
In short: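 Signal was normalized against complete inhibition by 57 uM ketoconazole. The reaction used 20nM CYP3A4 with 25uM Luciferin-PPXE, 10-min compound preincubation and a 60-min NADPH-supported step at RT.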

[11] = Confirmation and Secondary Assay for Modulators of Hemoglobin Beta Chain Splicing at IVS2 654 locus (AID 910; active = well fitted curve in the direction sought with a large enough effect; an effect the other way counts as inactive or inconclusive;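 also: per-well total GFP intensity by laser scanning cytometry after 2-day treatment; % of control where 0% means no effect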); conditions: HeLa EGFP-654 splicing reporter, GFP fluorescence, 48 h; series mostly up to 38.3 µM
In short: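 HeLa cells stably carrying EGFP interrupted by mutant beta-globin IVS2-654 intron (CMV-driven) were treated with compound for 2 days at 37C; corrected splicing was scored as total peak GFP intensity per well (488 nm excitation, 500-520 nm emission).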

[12] = Confirmation and Secondary Assay for Modulators of Hemoglobin Beta Chain Splicing at IVS2 705 locus (AID 930; active = well fitted curve in the direction sought with a large enough effect; an effect the other way counts as inactive or inconclusive;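 also: HeLa cells stably expressing the EGFP-705 splicing reporter; GFP fluorescence per well restored by corrected splicing of the IVS2-705 intron in EGFP; % of control where 0% means no effect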); conditions: HeLa EGFP-705 splicing reporter, GFP fluorescence, 48 h; series mostly up to 38.3 µM
In short: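 Fluorescence gain (488 nm laser, 500-520 nm PMT) reflects restored correct splicing of a mutant IVS2-705 intron inside EGFP in stably transfected HeLa cells after 2-day compound treatment.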

[13] = qHTS Assay for Lipid Storage Modulators (AID 1519; calls by dose curve); conditions: Drosophila S3 cells, BODIPY lipid droplet/cell ratio, laser cytometry, cells loaded with oleic acid; for activity change, negative = inhibition: at 57.5 µM (top of the series)
In short: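 Cells seeded at 5,000 per well were treated with compounds over a concentration series and loaded with oleic acid (400 uM, as added). Lipid droplet fluorescence (488 nm excitation, 500-530 nm channel) was read by laser-scanning cytometry and normalized to 20 uM Triacsin C.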

[14] = molecular target: Ubiquitin carboxyl-terminal hydrolase 1 (Homo sapiens) (UniProt O94782); experiment: Inhibitors of USP1/UAF1: Pilot qHTS (AID 504865; active = well fitted curve in the direction sought with a large enough effect; an effect the other way counts as inactive or inconclusive;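 also: rhodamine fluorescence freed from ubiquitin-rhodamine substrate followed over time; top concentration of the series differs between compounds; % is scaled to controls: 0 for no effect and ±100 for the full control effect; nearly all actives have a fitted effect of over 35% in size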); conditions: purified USP1/UAF1, Ub-rhodamine cleavage fluorescence; series mostly up to 54.9 µM
Ubiquitin carboxyl-terminal hydrolase 1 (Homo sapiens), sequence (O94782 whole entry, looked up): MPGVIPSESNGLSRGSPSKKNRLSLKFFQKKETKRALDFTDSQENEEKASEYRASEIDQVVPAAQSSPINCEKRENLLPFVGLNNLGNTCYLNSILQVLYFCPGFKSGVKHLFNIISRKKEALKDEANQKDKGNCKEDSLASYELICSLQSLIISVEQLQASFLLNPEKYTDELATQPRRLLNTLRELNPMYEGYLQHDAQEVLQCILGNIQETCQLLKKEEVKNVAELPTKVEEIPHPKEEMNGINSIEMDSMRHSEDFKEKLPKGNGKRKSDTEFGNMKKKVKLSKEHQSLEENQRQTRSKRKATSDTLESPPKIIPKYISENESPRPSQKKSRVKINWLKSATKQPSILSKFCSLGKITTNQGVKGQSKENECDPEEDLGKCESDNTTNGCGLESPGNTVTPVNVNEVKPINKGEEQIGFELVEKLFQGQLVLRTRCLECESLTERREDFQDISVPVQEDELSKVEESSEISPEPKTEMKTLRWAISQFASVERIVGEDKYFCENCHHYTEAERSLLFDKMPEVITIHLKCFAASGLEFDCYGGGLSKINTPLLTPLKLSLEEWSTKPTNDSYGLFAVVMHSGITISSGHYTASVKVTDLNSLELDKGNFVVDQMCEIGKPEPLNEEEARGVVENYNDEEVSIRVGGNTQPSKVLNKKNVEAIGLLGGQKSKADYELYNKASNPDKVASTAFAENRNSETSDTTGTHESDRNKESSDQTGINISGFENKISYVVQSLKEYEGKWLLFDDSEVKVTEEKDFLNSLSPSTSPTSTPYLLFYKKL
In short: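 USP1/UAF1 complex at 1 nM preincubated 15 min at room temperature with compound, then Ub-Rho substrate added at 150 nM final. Fluorescence (480/540 nm) read kinetically in 50 mM HEPES pH 7.8, 0.5 mM EDTA, 1 mM TCEP, 0.1 mg/ml BSA, 0.01% Tween-20.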

[15] = Primary qHTS for small molecule stabilizers of the endoplasmic reticulum resident proteome: Secreted ER Calcium Modulated Protein (SERCaMP) assay (AID 1508630; active = well fitted curve in the direction sought with a large enough effect; an effect the other way counts as inactive or inconclusive; also: % is scaled to controls: 0 for no effect and ±100 for the full control effect); conditions: SH-SY5Y GLuc-SERCaMP (Gaussia luciferase released on ER calcium loss) secretion, thapsigargin, luminescence; series mostly up to 38.4 µM
In short: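 GLuc-SERCaMP-expressing SH-SY5Y cells, pretreated 16 h with compound, are challenged with thapsigargin to empty ER calcium stores; after 4 h, coelenterazine is added directly to the medium and luminescence is imaged.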

[16] = molecular target: Cytochrome P450 2C19 (Homo sapiens) (UniProt P33261); experiment: qHTS Assay for Inhibitors and Substrates of Cytochrome P450 2C19 (AID 899; active = well fitted curve in the direction sought with a large enough effect; an effect the other way counts as inactive or inconclusive; also: potency is read from the fitted curve at half-maximal effect; nearly all actives have a fitted effect of over 60% in size); conditions: recombinant CYP2C19, luciferin-H EGE luminescence; series mostly up to 57.1 µM
Cytochrome P450 2C19 (Homo sapiens), sequence (P33261 whole entry, looked up): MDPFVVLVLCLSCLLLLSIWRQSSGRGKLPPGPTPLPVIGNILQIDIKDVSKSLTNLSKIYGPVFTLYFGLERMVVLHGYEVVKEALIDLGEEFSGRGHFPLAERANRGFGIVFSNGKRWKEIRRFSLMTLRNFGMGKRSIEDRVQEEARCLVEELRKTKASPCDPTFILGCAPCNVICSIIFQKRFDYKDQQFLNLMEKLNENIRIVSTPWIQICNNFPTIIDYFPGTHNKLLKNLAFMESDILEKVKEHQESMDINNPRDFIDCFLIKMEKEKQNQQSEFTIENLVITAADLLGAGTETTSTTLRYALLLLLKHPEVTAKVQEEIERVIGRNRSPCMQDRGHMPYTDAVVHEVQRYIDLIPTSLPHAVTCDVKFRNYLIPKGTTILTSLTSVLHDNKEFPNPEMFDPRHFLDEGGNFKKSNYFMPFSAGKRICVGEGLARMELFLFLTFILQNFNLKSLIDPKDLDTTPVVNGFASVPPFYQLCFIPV
In short: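 Human CYP2C19 (5nM) with Luciferin-H EGE at 10uM (its KM) in 50mM KPO4 was preincubated with compound for 10 min at 37C. NADPH regeneration started a 60 min 37C reaction. Luciferin was read by luminescence, normalized to 57uM ketoconazole.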

[17] = molecular target: Cytochrome P450 3A4 (Homo sapiens) (UniProt P08684); experiment: qHTS Assay for Inhibitors and Substrates of Cytochrome P450 3A4 (AID 884; active = well fitted curve in the direction sought with a large enough effect; an effect the other way counts as inactive or inconclusive; also: potency is read from the fitted curve at half-maximal effect; nearly all actives have a fitted effect of over 50% in size); conditions: recombinant CYP3A4, Luciferin-PPXE luminescence; series mostly up to 57.1 µM
In short: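 20 nM human CYP3A4 with 25 uM Luciferin-PPXE (at KM) in 200 mM KPO4, preincubated 10 min with compound; NADPH regeneration started a 60 min RT reaction. Luciferin detected by luminescence, normalized to 57 uM ketoconazole as full inhibition.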

[18] = measured here: cell count channel max response
[19] = measured here: lipid channel max response

Compound	Potency [1]	activity change, negative = inhibition [2]	Potency [3]	activity change, negative = inhibition [4]	activity, negative = inhibition [5]	Potency [6]	Potency [7]	outcome [8]	Potency [9]	Potency [10]	outcome [11]	outcome [12]	activity change, negative = inhibition [13]	max response [13, 18]	max response [13, 19]	Potency [14]	Potency [15]	Potency [16]	Potency [17]
c1cncc(-c2cncnc2-n2ccnc2)c1	> 11.4 µM (inactive)	7.52% (inactive)	20 µM (active)	-6.63% (inactive)	0.845% (inactive)	> 46 µM (inactive)	> 46 µM (inactive)	inactive	inactive	inactive	inactive	inactive	7.84% (inactive)	7.56%	17.5%	inactive	inactive		
Cn1c(=O)cnc2cnc(Oc3ccccc3)nc21	> 11.4 µM (inactive)	5.77% (inactive)	10 µM (active)	4.94% (inactive)	-3.04% (inactive)	> 9.22 µM (inactive)	> 46 µM (inactive)	inactive	inactive				3.92% (inactive)	18.8%	25.3%		inactive		
COc1cccc(-c2nccc(-n3ccnc3)n2)c1	> 11.4 µM (inactive)	9.38% (inactive)	0.0316 µM (active)	14% (inactive)	-0.599% (inactive)	> 46 µM (inactive)	> 46 µM (inactive)	inactive	inactive	inactive	inactive	inactive	4.69% (inactive)	4.96%	13.1%		inactive	2.51 µM (active)	
COc1ncc2nc(-c3cc(F)cc(F)c3)c(=O)n(CCC#N)c2n1	> 11.4 µM (inactive)	2.61% (inactive)	6.31 µM (active)	-5.52% (inactive)	-7.47% (inactive)	> 9.22 µM (inactive)	> 46 µM (inactive)	inactive	inactive	inactive			5.74% (inactive)	17.3%	25.6%		inactive		
O=c1c(-c2ccccc2)nc2cnc(Oc3ccccc3)nc2n1Cc1cccs1	> 11.4 µM (inactive)	-0.0665% (inactive)	2.51 µM (active)	-0.0107% (inactive)	3.84% (inactive)	> 9.22 µM (inactive)	> 46 µM (inactive)	inactive	inactive				-10.3% (inactive)	21.8%	12.8%		inactive		
Cc1cccc(CNc2ccnc(-c3cccnc3)n2)c1	> 11.4 µM (inactive)	-18.1% (inactive)	0.126 µM (active)	10.6% (inactive)	1.1% (inactive)	> 46 µM (inactive)	> 46 µM (inactive)	inactive	inactive	inactive	inactive	inactive	8.22% (inactive)	-7.71%	-5.64%		inactive	2.51 µM (active)	0.501 µM (active)
